Data reported in PubChem BioAssay AID588689 (Southern Research Specialized Biocontainment Screening …, 2011).
Out of some 340,000 compounds screened, about 1,000 (0.29%) were called active. Cut-off read from the data, not from the text of the source: inconclusive = inhibition above about 29% without an active follow-up result; inactive = below that. Only a sample is shown. Results with a measured potency or affinity are listed apart.

Target: Genome polyprotein (Dengue virus type 2 (strain 16681-PDK53)) (UniProt P29991)
Sequence (P29991 whole entry, looked up): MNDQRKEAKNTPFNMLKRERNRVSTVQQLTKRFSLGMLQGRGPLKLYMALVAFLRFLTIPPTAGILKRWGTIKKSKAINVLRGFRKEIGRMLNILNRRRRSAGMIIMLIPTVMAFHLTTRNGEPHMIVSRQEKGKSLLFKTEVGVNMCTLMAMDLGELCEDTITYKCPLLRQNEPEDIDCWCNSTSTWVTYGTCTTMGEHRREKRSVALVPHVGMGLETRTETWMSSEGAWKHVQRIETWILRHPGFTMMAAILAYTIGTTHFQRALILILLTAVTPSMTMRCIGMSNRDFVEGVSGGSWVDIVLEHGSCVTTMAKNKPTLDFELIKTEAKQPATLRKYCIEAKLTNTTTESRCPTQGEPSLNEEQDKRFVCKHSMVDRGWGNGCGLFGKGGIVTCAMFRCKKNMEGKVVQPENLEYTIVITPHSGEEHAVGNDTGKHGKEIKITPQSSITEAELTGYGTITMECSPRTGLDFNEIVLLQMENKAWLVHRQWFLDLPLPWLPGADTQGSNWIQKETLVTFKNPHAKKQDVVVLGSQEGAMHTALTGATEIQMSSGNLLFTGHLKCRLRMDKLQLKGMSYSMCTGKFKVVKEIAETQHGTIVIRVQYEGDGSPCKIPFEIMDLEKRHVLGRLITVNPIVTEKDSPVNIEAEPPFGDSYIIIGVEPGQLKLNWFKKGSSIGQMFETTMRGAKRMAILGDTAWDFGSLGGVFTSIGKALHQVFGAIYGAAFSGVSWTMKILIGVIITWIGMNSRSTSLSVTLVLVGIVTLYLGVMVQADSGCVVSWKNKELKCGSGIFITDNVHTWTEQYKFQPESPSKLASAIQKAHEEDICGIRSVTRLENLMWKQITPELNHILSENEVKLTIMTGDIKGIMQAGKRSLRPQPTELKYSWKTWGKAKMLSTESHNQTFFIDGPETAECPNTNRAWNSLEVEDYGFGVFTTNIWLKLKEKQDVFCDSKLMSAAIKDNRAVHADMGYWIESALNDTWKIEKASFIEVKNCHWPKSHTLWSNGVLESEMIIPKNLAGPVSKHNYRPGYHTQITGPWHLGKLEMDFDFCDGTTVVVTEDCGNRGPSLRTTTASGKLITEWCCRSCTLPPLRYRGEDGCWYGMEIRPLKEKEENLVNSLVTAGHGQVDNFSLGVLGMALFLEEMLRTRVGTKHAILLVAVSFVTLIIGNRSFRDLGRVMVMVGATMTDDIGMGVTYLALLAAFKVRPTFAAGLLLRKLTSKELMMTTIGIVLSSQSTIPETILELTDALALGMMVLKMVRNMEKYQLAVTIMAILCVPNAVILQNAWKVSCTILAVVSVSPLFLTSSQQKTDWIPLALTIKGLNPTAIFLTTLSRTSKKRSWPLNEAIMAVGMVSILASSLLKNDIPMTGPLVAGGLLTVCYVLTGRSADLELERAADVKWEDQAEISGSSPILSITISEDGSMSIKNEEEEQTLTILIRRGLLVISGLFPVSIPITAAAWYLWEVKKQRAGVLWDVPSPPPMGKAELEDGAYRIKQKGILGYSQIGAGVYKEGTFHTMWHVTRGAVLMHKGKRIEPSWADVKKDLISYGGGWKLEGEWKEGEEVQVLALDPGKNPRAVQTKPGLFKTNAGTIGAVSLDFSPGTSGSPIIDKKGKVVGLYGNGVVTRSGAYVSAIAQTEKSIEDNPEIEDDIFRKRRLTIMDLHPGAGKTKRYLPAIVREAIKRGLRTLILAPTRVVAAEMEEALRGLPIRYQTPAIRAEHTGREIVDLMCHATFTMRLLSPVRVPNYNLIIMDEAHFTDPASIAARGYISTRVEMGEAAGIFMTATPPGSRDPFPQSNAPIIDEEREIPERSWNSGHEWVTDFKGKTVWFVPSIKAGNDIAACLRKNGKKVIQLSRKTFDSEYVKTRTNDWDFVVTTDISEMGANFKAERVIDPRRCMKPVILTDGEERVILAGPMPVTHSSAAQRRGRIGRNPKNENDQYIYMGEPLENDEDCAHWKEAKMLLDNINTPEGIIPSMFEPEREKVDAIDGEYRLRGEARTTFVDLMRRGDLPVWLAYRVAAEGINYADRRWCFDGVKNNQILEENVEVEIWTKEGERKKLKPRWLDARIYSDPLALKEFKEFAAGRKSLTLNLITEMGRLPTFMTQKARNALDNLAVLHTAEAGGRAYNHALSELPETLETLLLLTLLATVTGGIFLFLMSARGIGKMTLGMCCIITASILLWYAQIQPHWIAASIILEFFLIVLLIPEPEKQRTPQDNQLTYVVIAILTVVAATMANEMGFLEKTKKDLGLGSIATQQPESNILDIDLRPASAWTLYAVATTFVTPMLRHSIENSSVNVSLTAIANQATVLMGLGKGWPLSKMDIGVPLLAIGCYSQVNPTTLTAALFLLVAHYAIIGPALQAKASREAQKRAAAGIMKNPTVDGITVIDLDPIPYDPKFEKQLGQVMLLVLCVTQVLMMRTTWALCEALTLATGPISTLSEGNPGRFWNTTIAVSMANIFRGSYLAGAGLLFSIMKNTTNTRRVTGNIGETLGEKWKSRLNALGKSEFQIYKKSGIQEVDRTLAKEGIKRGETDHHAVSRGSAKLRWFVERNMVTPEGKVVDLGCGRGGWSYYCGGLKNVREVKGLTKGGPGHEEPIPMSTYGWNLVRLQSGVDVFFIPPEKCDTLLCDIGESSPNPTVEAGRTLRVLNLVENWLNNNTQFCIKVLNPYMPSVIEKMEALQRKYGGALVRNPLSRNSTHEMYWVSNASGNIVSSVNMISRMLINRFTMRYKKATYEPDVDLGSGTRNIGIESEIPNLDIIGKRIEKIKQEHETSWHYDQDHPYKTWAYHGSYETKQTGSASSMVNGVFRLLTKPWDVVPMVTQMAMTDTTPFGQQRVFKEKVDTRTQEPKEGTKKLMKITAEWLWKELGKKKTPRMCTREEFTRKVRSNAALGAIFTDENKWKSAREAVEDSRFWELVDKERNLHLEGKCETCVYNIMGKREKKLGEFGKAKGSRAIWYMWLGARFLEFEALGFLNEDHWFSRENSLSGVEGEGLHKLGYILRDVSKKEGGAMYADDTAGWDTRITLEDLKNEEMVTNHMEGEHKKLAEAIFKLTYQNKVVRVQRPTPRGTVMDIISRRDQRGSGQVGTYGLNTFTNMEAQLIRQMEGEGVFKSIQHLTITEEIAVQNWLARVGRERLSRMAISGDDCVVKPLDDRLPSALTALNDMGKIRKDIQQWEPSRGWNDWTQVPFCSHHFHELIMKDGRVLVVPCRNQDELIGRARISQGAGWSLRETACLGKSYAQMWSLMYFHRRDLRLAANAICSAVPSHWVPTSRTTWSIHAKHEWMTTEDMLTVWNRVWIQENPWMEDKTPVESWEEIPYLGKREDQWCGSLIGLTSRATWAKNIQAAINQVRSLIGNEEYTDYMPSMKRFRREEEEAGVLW
Assay: Dengue-2 NS5 methyltransferase inhibitors, primary screen, biochemical, confirmation dose response (AID 588689)
Conditions: Dengue-2 NS5 methyltransferase capping enzyme assay, at 25 µM, active compounds read high

inhibition, inactive:
COc1ccc(NC(=O)C2CCCCN2S(=O)(=O)c2ccc(F)cc2)cc1 (centres undefined) -2.91%
Cc1csc2nc(=O)c3ccccc3n12 -0.7%
Oc1c(Cl)cc(Cl)cc1CNc1nc2ccccc2[nH]1 -17.7%
Cc1cccc(NCc2cc(Cl)cc(Cl)c2O)n1 -2.76%
O=C(CSc1nnc2scc(-c3ccccc3)n12)NCc1ccc2c(c1)OCO2 -2.59%
Nc1c(Cl)cc2c(c1Oc1ccccc1)C(=O)c1ccccc1C2=O 0%
NC1=C(Cl)C(=O)c2ccccc2C1=O -5.02%
Cc1cc(C)n(CC(=O)NNC(=O)COc2ccc(Cl)cc2Cl)n1 -9.01%
COc1ccc2c(c1)[nH]c1c(=O)n(CCN3CCOCC3)cnc12 -4.77%
O=C(CN(C(=O)Cn1nnc(-c2ccc(F)cc2)n1)c1ccc(F)cc1)NC1CCCC1 -4.85%
O=C(NCc1cccs1)c1nc2c(nnn2Cc2ccc(F)cc2)c(=O)[nH]1 -3.42%
O=C(NCc1ccco1)c1nc2c(nnn2Cc2ccccc2Cl)c(=O)[nH]1 -1.35%
COc1cc(/C=C2\SC(=O)N(c3ccc(Cl)cc3)C2=O)cc([N+](=O)[O-])c1O 3.7%
COc1cc(/C=C2\SC(=O)N(Cc3ccc(F)cc3)C2=O)cc([N+](=O)[O-])c1O 14.6%
CC(C)c1ccc(CCNC(=O)CCNS(=O)(=O)c2ccc(Br)cc2)cc1 2.95%
CC1CCCN(CCCOc2ccc(Br)cc2Cl)C1 (centres undefined) -5.92%
C=CCn1c(SCC(=O)c2[nH]c(C)c(C(=O)OCC)c2C)nc2scc(-c3ccccc3)c2c1=O 0.73%
CCSc1nnc2c(n1)OC1(CCCC1)Nc1ccccc1-2 -4.17%
Nc1ccccc1-c1nnc(SCc2ccccc2F)[nH]c1=O 2.71%
CCC1Nc2ccccc2-c2nnc(SC)nc2O1 (centres undefined) 6.45%
O=c1cc(-c2ccccc2)nc(SCc2ccccc2F)[nH]1 -2.34%
Cc1[nH]c(C)c(S(=O)(=O)N(Cc2ccccc2)C(C)C)c1C(=O)N1CCCC1 -0.98%
COc1ccc(S(=O)(=O)N2CCN(C(=O)CCOc3ccccc3)CC2)cc1OC 4.1%
O=C(O)c1ccccc1NSc1ccccc1[N+](=O)[O-] 21.6%
Cc1ccc2c(c1C)NC(C(=O)O)C1CC=CC21 (centres undefined) 9.74%
CCN(CC(=O)Nc1ccc(NC(C)=O)cc1)C(=O)c1ccc(NC2CC2)c([N+](=O)[O-])c1 -1.48%
CCN(CC(=O)Nc1ccc(NC(C)=O)cc1)C(=O)c1ccc(N2CCC(C)CC2)c([N+](=O)[O-])c1 -0.77%
O=C(O)C1CCC(NSc2ccccc2[N+](=O)[O-])CC1 (centres undefined) 7.73%
O=C(O)c1cccc2c1-c1c(cccc1[N+](=O)[O-])C2 -1.17%
